According to PubChem BioAssay (NCATS):
Records with an inconclusive call do not appear. Unmarked numbers belong to inactive results. Active and inactive are the calls of the source. Unless noted, the call rests on the fitted dose curve.

Key:
[1] = Cell Viability - BJ (AID 421); conditions: BJ fibroblast viability, qHTS;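 further: potency means the concentration at half of the fitted maximal effect; cells exposed to compound for 40 hours at 37 °C before readout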
Outline: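 Cytotoxicity as drop in intracellular ATP (CellTiter-Glo, 20 min RT) after 40 hr compound exposure of BJ fibroblasts at 37 °C. Titrations scaled between DMSO and 100 uM tamoxifen, Hill-fitted for AC50.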

[2] = Cell Viability - Jurkat (AID 426;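 active means dose-dependent loss of cell ATP signal giving a full or clear fitted curve, ranked by lower potency value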;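 further: potency means the concentration at half of the fitted maximal effect; cells exposed to compound for 40 hours at 37 °C before ATP read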); conditions: qHTS
Outline: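 Cytotoxicity was scored as loss of cellular ATP, measured by luciferase-based luminescence, in Jurkat clone E6-1 cells after 40 h compound treatment; tamoxifen and doxorubicin served as positive controls.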

[3] = Cell Viability - Hek293 (AID 427;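 active means compounds whose dose-response curve shows a full or clear partial loss of cell viability, called from curve shape rather than a numeric limit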;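 further: potency means the concentration at half of the fitted maximal effect; cells exposed to compound for 40 hours at 37 °C before reading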); conditions: qHTS
Outline: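 Luminescent ATP content (CellTiter-Glo, 20 min at room temperature) was measured after a 40 hr, 37 °C compound exposure of HEK293 cells. AC50 values came from Hill-equation fits of qHTS concentration-response data normalized to DMSO and 100 uM tamoxifen.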

[4] = Cell Viability - HepG2 (AID 433); conditions: qHTS;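 further: potency means the concentration at half of the fitted maximal effect; potency for ATP loss meaning cytotoxicity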
Outline: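 HepG2 hepatocellular carcinoma cells (1500/well) were treated with compounds for 40 h at 37 °C in complete medium; intracellular ATP was read by CellTiter-Glo luminescence. Data were normalized to DMSO and 100 uM tamoxifen, and AC50 came from Hill fits.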

[5] = Cell Viability - MRC5 (AID 434); conditions: MRC5 lung fibroblast viability, qHTS;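 further: potency means the concentration at half of the fitted maximal effect; potency reflects cytotoxicity seen as loss of intracellular ATP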
Outline: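 Decrease in intracellular ATP, quantified by luciferase light output, reflects compound toxicity toward MRC5 cells exposed for 40 hr in complete culture medium. Concentration-response curves, scaled between DMSO and 100 uM tamoxifen, gave AC50 values.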

[6] = Cell Viability - SK-N-SH (AID 435); conditions: SK-N-SH neuroblastoma cell viability qHTS;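 further: potency means the concentration at half of the fitted maximal effect; compound exposure lasted 40 h at 37 °C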
Outline: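 SK-N-SH human neuroblastoma cells (1500/well) were exposed to compounds in complete medium for 40 h at 37 °C, and intracellular ATP was then measured by CellTiter-Glo luminescence. AC50 was taken from Hill fits, normalized to DMSO and 100 uM tamoxifen.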

[7] = molecular target: Mitogen-activated protein kinase 10 (Mus musculus) (UniProt Q61831); test: JNK3 AlphaScreen Assay (AID 530; active means well fitted curve in either direction with a large enough effect, not every such curve was filed as active;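 further: kinase came from lysate of stimulated human HepG2 cells; signal reports phosphorylation of biotinylated GST-cJun 1-79 at Ser73 with 10 µM ATP; on the % scale 0 is the no-effect control and ±100 the full control effect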); conditions: JNK3 lysate, c-Jun phosphorylation; series mostly up to 57.1 µM
Outline: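 Biotinylated GST-cJun(1-79) served as substrate for JNK3 in HepG2 lysates stimulated with IL-1beta and TNF-alpha. ATP was 10 uM final, pH 7.6. Ser73 phosphorylation was quantified by AlphaScreen (680 nm excitation).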

[8] = Cell Viability - NIH 3T3 (AID 541; active means well fitted curve in the direction sought with a large enough effect; an effect the other way counts as inactive or inconclusive;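 further: plate controls were DMSO alone for no effect and tamoxifen positive control for full effect; nearly all actives have a fitted effect of over 25% in size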); conditions: NIH 3T3 cell viability, qHTS; activity change, negative = cytotoxicity: at 92.2 µM (top of the series)
Outline: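 In this cytotoxicity screen, acute toxicity is scored as an ATP drop measured by CellTiter-Glo in NIH 3T3 fibroblasts following a 40 hr, 37 °C incubation with compound.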

[9] = Cell Viability - HUV-EC-C (AID 542; active means well fitted curve in the direction sought with a large enough effect; an effect the other way counts as inactive or inconclusive; further: on the % scale 0 is the no-effect control and ±100 the full control effect; nearly all actives have a fitted effect of over 35% in size); conditions: HUV-EC-C endothelial cell viability, qHTS; series mostly up to 92.2 µM
Outline: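 Concentration-dependent ATP loss in HUV-EC-C cells is the measure. Exposure lasts 40 hr at 37 °C; luminescence follows CellTiter-Glo addition, and Hill fits give AC50.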

[10] = Cell Viability - N2a (AID 540; active means well fitted curve in the direction sought with a large enough effect; an effect the other way counts as inactive or inconclusive;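 further: plate controls were DMSO alone for no effect and tamoxifen control for full effect; nearly all actives have a fitted effect of over 45% in size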); conditions: N2a mouse neuroblastoma cell viability; activity change, negative = cytotoxicity: at 92.2 µM (top of the series)
Outline: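 In this qHTS cytotoxicity screen, ATP-dependent luciferase luminescence reports viable N2a cells after a 40 hr compound exposure in complete culture medium. Potencies are AC50 values from standard Hill equation fits.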

SMILES	Potency [1] [µM]	Potency [2] [µM]	Potency [3]	Potency [4] [µM]	Potency [5] [µM]	Potency [6] [µM]	outcome [7]	Potency [8]	Potency [9]	activity change, negative = cytotoxicity [10] [%]
Cc1ccc([N+](=O)[O-])c(N)c1	> 92	> 92	> 92 µM	> 92	> 92	> 92	inactive	inactive	inactive	
CCCCCCC=O	> 92	> 92	> 92 µM	> 92	> 92	> 92	inactive	inactive	inactive	
CCc1ccccc1O	> 92	> 92	> 92 µM	> 92	> 92	> 92	inactive	inactive	inactive	
COC(=O)CC#N	> 92	> 92	> 92 µM	> 92	> 92	> 92	inactive	inactive	inactive	
CN(C)CCCCl	> 92	> 92	> 92 µM	> 92	> 92	> 92	inactive	inactive	inactive	
C=CCCCC	> 92	> 92	> 92 µM	> 92		> 92	inactive	inactive	inactive	6.23
O=c1[nH][nH]c(=O)c2cc([N+](=O)[O-])ccc12	> 92	> 92	> 92 µM	> 92		> 92	inactive		inactive	11.9
Cc1ccc(N(C)C)cc1	> 92	> 92	> 92 µM	> 92		> 92	inactive	inactive	inactive	-13.1
CC(=O)Nc1ccc(C)cc1	> 92	> 92	> 92 µM	> 92	> 92		inactive		inactive	-10.4
C=C(C)C(=O)OCCCCCC	> 92	> 92	> 92 µM	> 92		> 92	inactive	inactive	inactive	-2.36
CCC(C)O (stereo unspecified)	> 92	> 92	> 92 µM	> 92	> 92		inactive	inactive	inactive	-8.95
CC(=O)Nc1cccc(N)c1	> 92	> 92	> 92 µM	> 92		> 92	inactive		inactive	5.61
C=C(C)C(=O)OCC(C)O (stereo unspecified)	> 92	> 92	> 92 µM	> 92		> 92	inactive	inactive	inactive	6.96
O=C(O)CNC(=O)c1ccc([N+](=O)[O-])cc1	> 92	> 92	> 92 µM	> 92	> 92		inactive	inactive	inactive	-8.74
CC(=O)OC(C)=O	> 92	> 92	> 92 µM	> 92		> 92	inactive	inactive	inactive	1.01
CCOC(C)(C)C	> 92	> 92	> 92 µM	> 92		> 92	inactive	inactive		-6.59
CCC=O	> 92	> 92	> 92 µM	> 92	> 92		inactive		inactive	
CCCCCO	> 92	> 92	> 92 µM	> 92	> 92		inactive		inactive	3.49
CC(=O)c1ccc([N+](=O)[O-])cc1	> 92	> 92	> 92 µM	> 92		> 92	inactive	inactive		
Cc1ccc2c(c1[N+](=O)[O-])C(=O)c1ccccc1C2=O	> 92	> 92	0.351 µM (active)	> 92		> 92	inactive	inactive	inactive	3.24
Nc1cccc([N+](=O)[O-])c1	> 92	> 92	> 92 µM	> 92		> 92	inactive	inactive	inactive	-10.1
COCCOC(=O)c1ccccc1C(=O)OCCOC	> 92	> 92	> 92 µM	> 92		> 92	inactive		inactive	4.24
CCN(Cc1ccccc1)c1ccccc1	> 92	> 92	> 92 µM	> 92	> 92		inactive		inactive	15.1
Cc1c(N)cccc1[N+](=O)[O-]	> 92	> 92	> 92 µM	> 92		> 92	inactive	inactive		3.87
Cc1ccc(Cl)cc1	> 92	> 92	> 92 µM	> 92		> 92	inactive	inactive	inactive	1.61

SMILES	Potency [1] [µM]	Potency [2] [µM]	Potency [3]	Potency [4] [µM]	Potency [5] [µM]	Potency [6] [µM]	outcome [7]	Potency [8]	Potency [9]	activity change, negative = cytotoxicity [10] [%]
Cc1ccccc1C(=O)O	> 92	> 92	> 92 µM	> 92	> 92		inactive	inactive	inactive	-16.3
CCCCCCC(=O)O	> 92	> 92	> 92 µM	> 92	> 92		inactive	inactive	inactive	-3.74
C1CCOC1	> 92	> 92	> 92 µM	> 92		> 92	inactive	inactive	inactive	3.61
CC(C)N(C)C	> 92	> 92	> 92 µM	> 92		> 92	inactive		inactive	
c1ccc(Nc2ccccc2)cc1	> 92	> 92	> 92 µM	> 92	> 92		inactive		inactive	-5.87
Cc1cccc(C(=O)O)c1[N+](=O)[O-]	> 92	> 92	> 92 µM	> 92	> 92		inactive	inactive	inactive	8.99
C=C(C)C(=O)OC	> 92	> 92	> 92 µM	> 92		> 92	inactive	inactive	inactive	2.46
Nc1ccc(Cl)cc1[N+](=O)[O-]	> 92	> 92	> 92 µM	> 92		> 92	inactive	inactive	inactive	-24.6
NS(=O)(=O)O	> 92	> 92	> 92 µM	> 92		> 92	inactive	inactive	inactive	-0.868
CCC(C)(C)OC	> 92	> 92	> 92 µM	> 92	> 92		inactive	inactive	inactive	
Cc1nc2ccc(Cl)cc2[nH]1	> 92	> 92	> 92 µM	> 92	> 92		inactive	inactive	inactive	-5.91
COc1ccc(N)c(OC)c1	> 92	> 92	> 92 µM	> 92	> 92		inactive	inactive	inactive	-1.93
O=C(O)c1ccc(Cl)cc1Cl	> 92	> 92	> 92 µM	> 92		> 92	inactive	inactive	inactive	7.33
CCCCC(=O)N(C)C	> 92	> 92	> 92 µM	> 92		> 92	inactive	inactive		-2.03
CC(C)(C)OCC1CO1 (stereo unspecified)	> 92	> 92	> 92 µM	> 92		> 92	inactive	inactive	inactive	3.76
O=C(O)c1ccccc1C(=O)O	> 92	> 92	> 92 µM	> 92		> 92	inactive		inactive	1.25
CCC(=O)/C=C/C1C(C)=CCCC1(C)C (stereo unspecified)	> 92	> 92	> 92 µM	> 92		> 92	inactive	inactive	inactive	-6.46
CNc1ccc([N+](=O)[O-])cc1	> 92	> 92	> 92 µM	> 92	> 92		inactive		inactive	-12.7
CCCC(Cl)CCCC(Cl)CCC(Cl)CCC(Cl)CCC(Cl)CCCC(Cl)CCC (stereo unspecified)	> 92	> 92	> 92 µM	> 92	> 92		inactive	inactive	inactive	-0.927
Nc1cc([N+](=O)[O-])ccc1C(=O)O	> 92	> 92	> 92 µM	> 92		> 92	inactive		inactive	
C=Cc1ccccn1	> 92	> 92	> 92 µM	> 92			inactive		inactive	5.72
O=C(O)c1cc(Cl)cc(Cl)c1	> 92	> 92	> 92 µM	> 92			inactive	inactive	inactive	
Nc1nc2ccccc2[nH]1	> 92	> 92	> 92 µM		> 92	> 92	inactive	inactive	inactive	-3.92
N#CC1(O)CCCCC1	> 92	> 92	> 92 µM		> 92	> 92	inactive	inactive	inactive	14.1
